Experimental findings from PubChem BioAssay are described below.

Where “and” joins values, the source holds several entries; their conditions need not be identical. Equal values may be shown once. Calls of active or inactive are those of the source. Cut-off read from the data, not from the text of the source, unless noted: active = parasite load remaining mostly below about 12% (no sharp cut-off); inactive = mostly above about 10%.

Experiment [1] is described as follows: P. berghei load reduction in hepatocytes – cell-based, HepG2, luciferase luminescence, HepG2 viability, primary screen (AID 624349).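 Note: 100% = mean of DMSO negative control wells on the same plate.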 To be noted: P. berghei liver stage in HepG2, luciferase luminescence, concentration not given here; parasite load remaining: stronger effect = lower value; viability: measured here: HepG2 viability without parasites.
The nature of experiment [2]: Wnt pathway potentiators raising nuclear beta-catenin – imaging, WNT3A-conditioned medium, mouse C2C12, NPC library, primary screen (AID 1117326; in the data active = nuclear beta-catenin stimulation mostly above about 4.2%, no sharp cut-off; inactive = mostly below about 10%). The conditions noted are these: stronger effect = higher value.
A short description of experiment [3]: stimulators of insulin release from INS-1E, primary screen, cell-based, 5 mM glucose, NPC library (AID 1117329;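 active = compound raises insulin release from rat beta cells at 5 mM glucose, no numeric limit stated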). The conditions noted are these: rat INS-1E insulin secretion, at 10 µM, stronger effect = higher value.
Experiment [4] is described as follows: growth inhibition of GSK3B-pretreated HCT116 cells – cell-based, CellTiter-Glo, 0.2 to 20 µM (AID 1117336;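 active = compounds lowering colon cancer cell viability after pretreatment blocking the GSK3B kinase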). To be noted: HCT116 viability after GSK3B inhibitor, at 20 µM, stronger effect = higher value.
Experiment [5] in a line: inhibition of endothelial tube formation, primary screen, imaging, VEGF stimulated, CD31 staining, tube area, NPC library (AID 1117340;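 active = compound that reduces growth-factor-driven endothelial tube area in a mixed cell culture, no cutoff stated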). The conditions noted are these: VEGF-stimulated ADSC/ECFC co-culture, at 10 µM, stronger effect = higher value.
Experiment [6] can be described thus: GLP1 release stimulators, primary, NCI-H716, NPC library (AID 1117341;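 active = compound raises GLP1 secretion from the human gut endocrine cells, with no numeric limit stated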). To be noted: NCI-H716 cells, at 10 µM, stronger effect = higher value.
The nature of experiment [7]: HCT116 colon cancer cell growth inhibition, primary screen, CellTiter-Glo luminescence, NPC library (AID 1117342;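 active = compounds that lower survival of HCT116 colon cancer cells in the luminescence readout, no numeric limit stated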). To be noted: at 20 µM (top of the series). On the technique in general: Cellular ATP, detected with luciferase, serves as a proxy for viable cell number.
Experiment [8] is described as follows: reduced SW480 viability measured with CellTiter-Glo, NPC library, primary (AID 1117343;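 active = compounds that lower viability of the colon cancer cells in the luminescence readout, with no numeric limit stated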). To be noted: CellTiter-Glo luminescence; at 20 µM (top of the series) unless noted.
A short description of experiment [9]: NPC library primary testing for decreased DLD-1 cell viability via CellTiter-Glo (AID 1117346;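 active = compounds that lower survival of DLD-1 colon cancer cells in the luminescence readout, no cutoff given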). To be noted: DLD-1 viability, CellTiter-Glo luminescence; at 20 µM (top of the series).
Experiment [10] is described as follows: viability loss with induced miR-34 in A549 – imaging, A549 dox-inducible miR-34, nuclei and caspase counts, primary screen (AID 1347080;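 active = compounds whose cell count with miR-34 switched on is under 0.7 times the count with it off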). The conditions noted are these: A549 miR-34 inducible, Hoechst nuclei count, 48 h.
A short description of experiment [11]: MELAS cybrid and Rieske KO viability enhancers – cell-based, MELAS cybrids, Rieske KO mouse fibroblasts, CellTiter-Glo, primary screen (AID 1508586;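 active = mean z-score across replicates of 1.96 or higher in either the MELAS or the Rieske mutant cell line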;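 note: z relative to plate mean and SD of compound and empty wells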). The conditions noted are these: low glucose.
Experiment [12] deals with NAD(+) hydrolase SARM1 (Homo sapiens) (UniProt Q6SZW1). In words: blocking NAD cleavage by SARM1 SAM-TIR – cell lysate, NAD-Glo luminescence (AID 1508614;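 active = compound whose remaining NAD level is above about 45 nM, limit read from the data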;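 note: higher remaining NAD means stronger inhibition of SARM1 NADase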). The conditions noted are these: SAM-TIR HEK293T lysate NADase, at 1 µM, stronger effect = higher value.
Experiment [13] in a line: galactose survival enhancers in mitochondrial complex I cybrids – cell-based, galactose medium, ATP luminescence, primary screen (AID 1645843;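 active = z-score of at least 1.8 in each of two replicates, scored against plate mean and spread of sample wells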;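 note: positive z means more ATP and so rescue of galactose-driven cybrid death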). To be noted: complex I mutant cybrid cells, 72 h, stronger effect = higher value.
Experiment [14] is described as follows: compounds altering viability of human ES cells (AID 493140; call rule not given here;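 note: cells exposed to compounds for four days before counting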). The conditions noted are these: human embryonic stem cell survival screen; stronger effect = higher value.
In experiment [15] the target is Mitogen-activated protein kinase 7 (Homo sapiens) (UniProt Q13164). Nature of the experiment: Gal4-ERK5 driven luciferase induction – cell-based, HTS, primary screen (AID 1508626;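 active = luciferase signal above three times the same-plate solvent-only control wells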;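 note: luciferase driven by Gal4-ERK5 fusion binding five Gal4 sites before minimal TATA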). The conditions noted are these: HeLa Gal4-ERK5 transactivation, 18 h, at 5 µM, stronger effect = higher value.
Setting [16] is: stronger effect = lower value, cell number ratio, induced over uninduced.
[17] abbreviates: measured here: relative caspase fold change +Dox/-Dox.
The mark [18] stands for this setting: measured here: total cells with miR-34 induction, stronger effect = lower value.
The mark [19] stands for this setting: measured here: total cells without miR-34 induction.
[20] abbreviates: MELAS cybrid survival, CellTiter-Glo 48 h, stronger effect = higher value.
Setting [21] is: Rieske KO mouse fibroblast survival, CellTiter-Glo 72 h.

NAD(+) hydrolase SARM1 (Homo sapiens), sequence (Q6SZW1 whole entry, looked up): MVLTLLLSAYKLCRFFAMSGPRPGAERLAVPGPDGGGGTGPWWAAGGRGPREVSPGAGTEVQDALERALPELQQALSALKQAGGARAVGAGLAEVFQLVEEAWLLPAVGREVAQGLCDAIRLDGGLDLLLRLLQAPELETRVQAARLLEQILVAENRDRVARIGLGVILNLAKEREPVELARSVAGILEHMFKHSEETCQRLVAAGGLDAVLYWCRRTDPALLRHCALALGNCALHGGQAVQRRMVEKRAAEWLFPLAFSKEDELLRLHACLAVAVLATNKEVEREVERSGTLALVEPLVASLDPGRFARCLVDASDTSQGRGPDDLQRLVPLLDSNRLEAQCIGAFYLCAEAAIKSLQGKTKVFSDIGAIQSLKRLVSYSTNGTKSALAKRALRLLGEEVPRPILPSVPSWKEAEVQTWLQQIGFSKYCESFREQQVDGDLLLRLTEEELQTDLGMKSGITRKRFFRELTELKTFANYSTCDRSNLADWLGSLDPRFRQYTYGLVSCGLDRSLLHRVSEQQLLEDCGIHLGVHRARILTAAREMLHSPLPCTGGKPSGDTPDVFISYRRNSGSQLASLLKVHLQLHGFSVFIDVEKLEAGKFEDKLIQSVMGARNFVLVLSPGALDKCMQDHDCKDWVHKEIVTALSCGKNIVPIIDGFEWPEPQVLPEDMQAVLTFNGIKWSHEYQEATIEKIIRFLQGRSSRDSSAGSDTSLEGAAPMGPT
Mitogen-activated protein kinase 7 (Homo sapiens), sequence (Q13164 whole entry, looked up, the tested form may be a part): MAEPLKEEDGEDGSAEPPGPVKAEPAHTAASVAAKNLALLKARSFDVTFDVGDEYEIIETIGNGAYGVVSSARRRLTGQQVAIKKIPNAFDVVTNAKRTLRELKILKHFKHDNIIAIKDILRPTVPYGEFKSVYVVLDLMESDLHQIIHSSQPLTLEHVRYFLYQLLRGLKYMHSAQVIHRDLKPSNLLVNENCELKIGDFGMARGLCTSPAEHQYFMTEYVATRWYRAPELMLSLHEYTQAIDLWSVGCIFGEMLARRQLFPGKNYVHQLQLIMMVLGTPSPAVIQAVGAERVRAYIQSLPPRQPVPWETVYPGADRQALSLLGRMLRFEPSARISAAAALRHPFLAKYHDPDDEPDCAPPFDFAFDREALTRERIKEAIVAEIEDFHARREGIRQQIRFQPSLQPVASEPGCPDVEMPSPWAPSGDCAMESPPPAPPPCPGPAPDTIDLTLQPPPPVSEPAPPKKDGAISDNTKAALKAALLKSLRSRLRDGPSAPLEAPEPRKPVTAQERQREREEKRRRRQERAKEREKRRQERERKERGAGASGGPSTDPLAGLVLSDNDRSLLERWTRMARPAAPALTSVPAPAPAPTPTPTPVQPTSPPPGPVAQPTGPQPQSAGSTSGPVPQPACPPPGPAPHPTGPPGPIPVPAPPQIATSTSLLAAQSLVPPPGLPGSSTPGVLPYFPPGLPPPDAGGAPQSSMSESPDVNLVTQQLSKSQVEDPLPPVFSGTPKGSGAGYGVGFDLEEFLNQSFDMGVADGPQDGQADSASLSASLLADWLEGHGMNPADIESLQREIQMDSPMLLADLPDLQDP

For `CC[C@H](c1ccc(O)cc1)[C@@H](CC)c1ccc(O)cc1`, in experiment [1], the parasite load remaining is 16.7% (inactive). Also, the viability (commonly the share of living cells, or the viability signal relative to a control) in experiment [1] worked out at 82%. The nuclear beta-catenin stimulation was 11.6% (inactive) in [2] (at 10 µM) and 2.5% in [2] (stimulation, at 2 µM). The insulin secretion stimulation in experiment [3] was 1.4% (inactive). Moreover, in [4], the viability decrease was 89.6% (active). Moreover, the tube area decrease in experiment [5] is 20.9% (inactive). Further, the GLP1 secretion stimulation in experiment [6] is 40% (active). Further, the inhibition of viability in experiment [7] is 97% (active). Further, the viability decrease (inhibition) in experiment [8] is 118% (active); in experiment [9], 101% (active). In addition, the fold change in [10] (setting [16]) was 0.78 (inactive); in experiment [10] (setting [17]) it was 0.948. In addition, the values for the cell count in experiment [10] (setting [18]) and in [10] (setting [19]) were 7720 and 9900, respectively. Further, the z-score in experiment [11] (setting [20]) was -1.4 (inactive); in experiment [11] (setting [21]) it was -0.231; in experiment [13], -0.325 (inactive). The remaining NAD in [12] was 10 nM (inactive).
In the case of `Nc1c(CC(=O)O)cccc1C(=O)c1ccccc1`, the nuclear beta-catenin stimulation is 0.8% (inactive) in experiment [2] (at 10 µM) and 0.5% in experiment [2] (stimulation, at 2 µM). For the same molecule, the insulin secretion stimulation in [3] was -0.2% (inactive). The viability decrease in experiment [4] is -2.3% (inactive). The tube area decrease in experiment [5] was -6.1% (inactive). Moreover, in [6], the GLP1 secretion stimulation was 2.5% (inactive). For the same molecule, in [7], the inhibition of viability was 0.4% (inactive). Besides, the viability decrease (inhibition) in experiment [8] is 0.2% (inactive); in experiment [9] it was -11.2% (inactive). Also, the fold change in [10] (setting [16]) was 0.914 (inactive); in experiment [10] (setting [17]), 0.966. Also, the results for the cell count in [10] (setting [18]) and in experiment [10] (setting [19]) were 7840 and 8580, respectively. Moreover, the z-score in experiment [11] (setting [20]) is -0.237 (inactive); in [11] (setting [21]), -0.172.
For `CC(C)(CO)[C@@H](O)C(=O)NCCCO`, the survival in [14] is 26.3 (inactive). Moreover, the parasite load remaining in experiment [1] is 20.9% (inactive) and 97.7% (inactive) and 20.3% (inactive). In [1], the viability was 47.1% and 90.5% and 98.9%. Moreover, the nuclear beta-catenin stimulation in experiment [2] (at 10 µM) is 1.6% (inactive); in experiment [2] (stimulation, at 2 µM), 1.3%. Moreover, the insulin secretion stimulation in experiment [3] is -2.9% (inactive). Also, in experiment [4], the viability decrease is -4.45% (inactive). In experiment [5], the tube area decrease is 10.3% (inactive). For the same molecule, the GLP1 secretion stimulation in experiment [6] was 3.1% (inactive). Besides, the inhibition of viability in [7] was 4.3% (inactive). For the same molecule, the figures for the viability decrease (inhibition) in experiment [8] and in experiment [9] were 100% (active) and -5.1% (inactive), respectively. The fold change in [10] (setting [16]) was 0.883 (inactive) and 0.939 (inactive); in experiment [10] (setting [17]), 1.21 and 2.44. Further, the cell count in experiment [10] (setting [18]) was 8270 and 12000; in experiment [10] (setting [19]) it was 9370 and 12800. Besides, the z-score in [11] (setting [20]) is 0.185 (inactive); in [11] (setting [21]) it was 0.0963. Moreover, in [12], the remaining NAD is 10 nM (inactive).
As for `CC(=O)[C@H]1CC[C@H]2[C@@H]3C=CC4=CC(=O)CC[C@@]4(C)[C@@H]3CC[C@]12C`, the survival in [14] was 6.67 (inactive). Moreover, the parasite load remaining in experiment [1] was 84.3% (inactive). Moreover, in experiment [1], the viability is 94.2%. Moreover, the nuclear beta-catenin stimulation is 4.5% (inactive) in experiment [2] (at 10 µM) and 1.5% in [2] (stimulation, at 2 µM). For the same molecule, in experiment [3], the insulin secretion stimulation was -1.8% (inactive). Further, the viability decrease in experiment [4] is 6.3% (inactive). Further, in experiment [5], the tube area decrease was 4.8% (inactive). In addition, the GLP1 secretion stimulation in [6] was 3.1% (inactive). The inhibition of viability in [7] was 14.9% (inactive). Moreover, the viability decrease (inhibition) in [8] is 64.2% (active); in [9], 5.4% (inactive). The fold change in [10] (setting [16]) is 0.855 (inactive); in [10] (setting [17]), 1.43. Further, the values for the cell count in [10] (setting [18]) and in experiment [10] (setting [19]) were 8320 and 9730, respectively. In addition, the z-score is 0.367 (inactive) in experiment [11] (setting [20]) and 0.105 in experiment [11] (setting [21]). The remaining NAD in [12] is 10 nM (inactive).
For the molecule `C#C[C@]1(OC(C)=O)CC[C@H]2[C@@H]3CCC4=C[C@@H](OC(C)=O)CC[C@@H]4[C@H]3CC[C@@]21C`, the survival in experiment [14] is 3.67 (inactive). Further, the parasite load remaining in experiment [1] was 82.1% (inactive). Besides, the viability in experiment [1] is 93.8%. The nuclear beta-catenin stimulation in experiment [2] (at 10 µM) was 4.6% (inactive); in experiment [2] (stimulation, at 2 µM), 2.1%. For the same molecule, the insulin secretion stimulation in experiment [3] was 0.1% (inactive). The viability decrease in [4] was -55.2% (inactive). Moreover, in experiment [5], the tube area decrease is -2.9% (inactive). Moreover, the GLP1 secretion stimulation in [6] is -2.3% (inactive). Further, the inhibition of viability in [7] is 45% (inactive). In addition, the viability decrease (inhibition) in experiment [8] is 80.6% (active); in experiment [9], 64.6% (active). The fold change in [10] (setting [16]) is 0.877 (inactive); in experiment [10] (setting [17]), 1.09. Also, the cell count turned out to be 9000 in [10] (setting [18]) and 10300 in experiment [10] (setting [19]). In addition, the figures for the z-score in experiment [11] (setting [20]) and in experiment [11] (setting [21]) were -0.135 (inactive) and 0.556, respectively. Also, the remaining NAD in experiment [12] was 10 nM (inactive). In addition, the luciferase signal in [15] was 64 AU (inactive).
